Molecules are shown by their SMILES. Where “and” joins values, the source holds several entries; their conditions need not be identical. Equal entries are not always repeated. The campaign covered roughly 2,000 compounds. About 100 (5%) were called active. No stated cut-off is given here; in the data, active means z-score above about 2; inactive means the rest. Shown is part of a subset that was picked to be rich in actives.

This experiment can be described thus: supercomplex reporter luminescence per Hoechst cell count – Hoechst nuclei count (AID 1645838).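 On all read-outs here: control cybrid cells.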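 On z-score: higher means more mitochondrial supercomplex formation.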 The note with it: Cells, luminescence/Hoechst cell count ratio; for z-score: stronger effect = higher value; for cell count: measured here: cell number, Hoechst nuclei count.
Setting [1] is: library stock concentration (final well concentration not given) 80 uM.
[2] abbreviates: library stock concentration (final well concentration not given) 400 uM.
The mark [3] stands for this setting: library stock concentration (final well concentration not given) 2 mM.
The mark [4] stands for this setting: library stock concentration (final well concentration not given) 10 mM.
Where [5] appears, read: library stock concentration (final well concentration not given) 46 uM.
Where [6] appears, read: library stock concentration (final well concentration not given) 278 uM.
Where [7] appears, read: library stock concentration (final well concentration not given) 1.67 mM.

Take `COc1cc(Cc2cnc(N)nc2N)c2c(c1OC)OC(C1CC1)C=C2` (stereo unspecified): the z-score was -0.274 (inactive) under setting [1], -0.19 (inactive) under setting [2], -0.518 (inactive) under setting [3] and -0.337 (inactive) under setting [4]. Also, the cell count reads like this: under setting [1], 5160; under setting [2], 5070; under setting [3], 5260; under setting [4], 4960.
In the case of `CC(Sc1nc2ccccc2[nH]1)C(=O)N/N=C/c1cc(Br)ccc1O` (stereo unspecified), the z-score was -0.336 (inactive) and the cell count was 5170.
With `CC(Sc1nc2ccccc2[nH]1)C(=O)NN=Cc1cc(Br)ccc1O` (stereo unspecified), the z-score is -1.02 (inactive) under setting [5], -0.707 (inactive) under setting [6], -0.734 (inactive) under setting [7] and 3.92 (active) under setting [4]. For the same compound, the cell count came out at 7560 under setting [5], 6830 under setting [6], 7060 under setting [7] and 3080 under setting [4].
For `CC/C=C\C/C=C\C/C=C\C/C=C\C/C=C\C/C=C\CCC(=O)NCCO`, the z-score is -0.366 (inactive) and the cell count amounted to 5340.
In the case of `COc1ccc(CCOC2CCCCC2N2CCC(O)C2)cc1OC` (stereo unspecified), the z-score runs as follows: under setting [1], 0.0501 (inactive); under setting [2], 0.255 (inactive); under setting [3], -0.0276 (inactive); under setting [4], -0.648 (inactive). Further, the cell count reads like this: under setting [1], 5440; under setting [2], 4950; under setting [3], 5110; under setting [4], 5070.
Take `CN1CCN(c2ccc(Nc3cc(-c4cccc(-n5ccc6cc(C7CC7)cc(F)c6c5=O)c4CO)cn(C)c3=O)nc2)CC1`: the z-score under setting [5] is -0.128 (inactive), the z-score under setting [6] was 0.295 (inactive), the z-score under setting [7] is 0.189 (inactive) and the z-score under setting [4] is 2.34 (active). For the same compound, the cell count runs as follows: under setting [5], 6870; under setting [6], 6260; under setting [7], 6670; under setting [4], 4620.
For the compound `Cc1ccc(-c2ccc3c(c2)C=C(C(=O)Nc2ccc(C[N+](C)(C)C4CCOCC4)cc2)CCC3)cc1`, the z-score is 0.0335 (inactive) under setting [1], -0.0352 (inactive) under setting [2], 0.025 (inactive) under setting [3] and 0.462 (inactive) under setting [4]. Further, the cell count is, setting by setting: under setting [1], 6000; under setting [2], 5610; under setting [3], 5740; under setting [4], 4810.
In the case of `CCCCc1ccc(O)cc1O`, the z-score under setting [1] was -0.0561 (inactive), the z-score under setting [2] was -0.187 (inactive), the z-score under setting [3] was -0.116 (inactive) and the z-score under setting [4] is -0.378 (inactive). Also, the cell count worked out at 5090 under setting [1], 5680 under setting [2], 5060 under setting [3] and 5370 under setting [4].
For `CCC1C(=O)N(C)c2cnc(Nc3ccc(C(=O)NC4CCC(N5CCN(CC6CC6)CC5)CC4)cc3OC)nc2N1C(C)C` (stereo unspecified), the outcome by setting is: (library stock 80 µM) “inactive; censored for cell count”; (library stock 400 µM) “inactive; censored for cell count”; (library stock 2 mM) “inactive; censored for cell count”; (library stock 10 mM) “inactive; censored for cell count”.
Consider `CC(C)c1ccc(-c2cc(=O)c3ccccc3o2)cc1`, for which the z-score was 0.0844 (inactive) under setting [1], 1e-05 (inactive) under setting [2], -0.0931 (inactive) under setting [3] and -0.264 (inactive) under setting [4]. In addition, the cell count was 5390 under setting [1], 5660 under setting [2], 5670 under setting [3] and 5910 under setting [4].
Consider `CCc1nc(N)nc(N)c1-c1ccc(Cl)cc1`, for which the z-score is, setting by setting: under setting [5], -0.369 (inactive); under setting [6], -0.308 (inactive); under setting [7], -0.256 (inactive); under setting [4], 2.87 (active). Besides, the cell count under setting [5] was found to be 6220, the cell count under setting [6] was found to be 5950, the cell count under setting [7] turned out to be 4990 and the cell count under setting [4] worked out at 2210.
For the compound `Cc1nc(C(=O)N2CCCC2Cc2nnc(-c3ccccc3)o2)c(-c2ccccc2F)s1` (stereo unspecified), the z-score is -0.436 (inactive) under setting [1], -0.462 (inactive) under setting [2], -0.287 (inactive) under setting [3] and -0.37 (inactive) under setting [4]. The cell count by setting is: under setting [1], 6270; under setting [2], 5950; under setting [3], 5640; under setting [4], 5740.
`CCCCC[C@H](O)/C=C/[C@H]1C(=O)C[C@H](O)[C@@H]1C/C=C\CCCC(=O)OCC(O)CO` (stereo partly specified): the z-score was 0.539 (inactive) and the cell count stood at 4970.
Regarding `CCCCC[C@H](O)/C=C/[C@@H]1[C@@H](C/C=C/CCCC(=O)O)[C@@H](O)C[C@H]1O`, the z-score was -0.886 (inactive) and -1.17 (inactive); the cell count is 5940 and 5560.
`COc1ccc(C(=O)Nc2sc(Nc3ccccc3)nc2C(N)=O)cc1`: the z-score under setting [1] was 0.24 (inactive), the z-score under setting [2] was 0.382 (inactive), the z-score under setting [3] was -0.143 (inactive) and the z-score under setting [4] is 1.05 (inactive). In addition, the cell count under setting [1] was 4690, the cell count under setting [2] amounted to 4800, the cell count under setting [3] turned out to be 4780 and the cell count under setting [4] was found to be 4300.
`CC(=O)Nc1ccc(C(=O)Nc2sc(Nc3ccccc3)nc2C(N)=O)cc1`: the z-score by setting is: under setting [1], 0.365 (inactive); under setting [2], 0.37 (inactive); under setting [3], 2.89 (active); under setting [4], 5.1 (active). Further, the cell count is, setting by setting: under setting [1], 5180; under setting [2], 5070; under setting [3], 3500; under setting [4], 2950.
Regarding `CC(=O)Nc1ccc(NC(=S)NC(=O)c2ccc(C(C)(C)C)cc2)cc1`, the z-score is 1.3 (inactive) and the cell count came to 5410.
Take `CCCCC[C@H](O)CC[C@@H]1[C@@H](CCCCCCC(=O)O)[C@@H](O)C[C@H]1O`: the z-score is -0.187 (inactive) and the cell count worked out at 5660.
On to `COc1cc(Nc2ncc(F)c(Nc3ccc4c(n3)NC(=O)C(C)(C)O4)n2)cc(OC)c1OC`, for which the z-score by setting is: under setting [1], -0.348 (inactive); under setting [2], -0.268 (inactive); under setting [3], 0.433 (inactive); under setting [4], 2.15 (active). Also, the cell count was 4400 under setting [1], 3910 under setting [2], 3800 under setting [3] and 1990 under setting [4].
For the compound `CCCCCCCCCCCCCCNC(=O)C1CCCCC1`, the z-score was -0.131 (inactive) and the cell count worked out at 5060.
`COc1cc(C(C)C)c2c(c1)S(=O)(=O)N(COc1cc(=O)n3cccc(OCCN4CCCCC4)c3n1)C2=O`: the z-score runs as follows: under setting [5], -0.456 (inactive); under setting [6], -0.0963 (inactive); under setting [7], -0.654 (inactive); under setting [4], -0.644 (inactive). Also, the cell count was 7070 under setting [5], 6790 under setting [6], 6790 under setting [7] and 5780 under setting [4].
For `CN(C)C(=O)c1cc2cnc(Nc3ccc(N4CCNCC4)cn3)nc2n1C1CCCC1`, the z-score reads like this: under setting [1], 0.288 (inactive); under setting [2], 0.657 (inactive); under setting [3], 1.74 (inactive); under setting [4], 2.33 (active). Besides, the cell count reads like this: under setting [1], 5680; under setting [2], 5400; under setting [3], 4600; under setting [4], 3840.
Take `CC(=O)c1c(C)c2cnc(Nc3ccc(N4CCNCC4)cn3)nc2n(C2CCCC2)c1=O`: the z-score was -0.186 (inactive) under setting [5]; -0.0747 (inactive) under setting [1]; 0.0516 (inactive) under setting [6]; 0.049 (inactive) under setting [2]; 1.11 (inactive) under setting [7]; 0.264 (inactive) under setting [3]. The z-score under setting [4] is -0.00116 (inactive) and 1.25 (inactive). Moreover, the cell count under setting [5] stood at 4850; the cell count under setting [1] turned out to be 4290; the cell count under setting [6] amounted to 4600; the cell count under setting [2] was 4340; the cell count under setting [7] came out at 3490; the cell count under setting [3] turned out to be 4140. Further, the cell count under setting [4] was 4170 and 3080.
Take `CCCCC/C=C\C/C=C\C/C=C\C/C=C\CCCCN1C(=O)C=CC1=O`: the z-score was 0.0996 (inactive) and the cell count is 4710.
With `Nc1nc2c([nH]c(=O)n2[C@H]2C[C@H](O)[C@@H](CO)O2)c(=O)[nH]1`, the z-score is -0.23 (inactive) and the cell count is 5380.
Take `O=C(Nc1ccc(N2CCOCC2)cc1)c1n[nH]c2ccccc12`: the z-score is 0.294 (inactive) under setting [1], 0.396 (inactive) under setting [2], -0.44 (inactive) under setting [3] and 0.0641 (inactive) under setting [4]. Besides, the cell count under setting [1] worked out at 5020, the cell count under setting [2] worked out at 4770, the cell count under setting [3] is 4900 and the cell count under setting [4] was found to be 4350.
In the case of `CCCCC[C@H](O)/C=C/[C@H]1C(=O)C[C@H](O)[C@@H]1CCCCCCCO`, the z-score is 0.644 (inactive) and the cell count was determined as 4950.
Consider `O=C(Nc1cccc(Nc2ncc(Br)c(NCCc3cnc[nH]3)n2)c1)N1CCCC1`, for which the outcome (library stock 10 mM) was “inactive; censored for cell count”. Besides, the z-score is -0.139 (inactive) under setting [5]; -0.647 (inactive) under setting [1]; 0.0145 (inactive) under setting [6]; -0.129 (inactive) under setting [2]; 3.24 (active) under setting [7]; 0.129 (inactive) under setting [3]. Besides, the cell count is, setting by setting: under setting [5], 5940; under setting [1], 4860; under setting [6], 6000; under setting [2], 4520; under setting [7], 2060; under setting [3], 3760.
